# Results filed as inconclusive are left out. A call without a number means that no potency is given here. Active and inactive are the calls of the source. Calls come from the whole dose curve.
# Test: Cytotoxicity counterscreen for inhibitors of SARS-CoV-2 cell entry (AID 1645845); note: nearly all actives have a fitted effect of over 50% in size
# Details: cell viability (SARS-CoV-2 entry assay cells); series mostly up to 57.1 µM
# Method in brief: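 HEK293-ACE2 cells (Expi293F stably expressing human ACE2) seeded overnight, then compound for 1 h plus 48 h at 37C. Viability as ATP content by luminescence; normalized to wells with cells and media-only wells.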
row,SMILES,outcome
1,COc1cc2c(cc1OC)[C@@]13CCN4CC5=CCO[C@H]6CC(=O)N2[C@H]1[C@H]6[C@H]5C[C@H]43,inactive
2,CCN(CC)C(=O)N[C@H]1C[C@@H]2c3cccc4[nH]cc(c34)C[C@H]2N(C)C1,inactive
3,CCC(=O)O[C@@](Cc1ccccc1)(c1ccccc1)[C@@H](C)CN(C)C,inactive
4,CC[N+](C)(CC)CCOC(=O)C(O)(c1ccccc1)c1ccccc1,inactive
5,O=C(O)C(Cl)(Cl)Cl,inactive

# Test: Primary qHTS to identify inhibitors of SARS-CoV-2 cell entry (AID 1645846); note: nearly all actives have a fitted effect of over 45% in size
# Details: SARS-CoV-2 pseudovirus cell entry assay, luminescence; activity change, negative = inhibition: at 57.1 µM (top of the series) unless noted; series mostly up to 57.1 µM
# Method in brief: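 Entry measured by luciferase signal 48 h after adding SARS-CoV-2-S pseudotyped MLV particles to HEK293-ACE2 cells preincubated 1 h with compounds. Normalisation: bald particles and spike particles.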
SMILES,"activity change, negative = inhibition",Potency
O=C(OCCN1CCCCC1)C(O)(c1ccccc1)c1ccccc1,-28.8%,
O=P(O)(O)C(Cl)(Cl)P(=O)(O)O,-6.21% [at 5.25 µM],
CCC1C(C)=NN=C(c2ccc(OC)c(OC)c2)c2cc(OC)c(OC)cc21 (centres undefined),,inactive
C[C@@H]([C@H](O)c1ccccc1)N(C)C,-34.9%,
c1ccc2sc(SNC3CCCCC3)nc2c1,2.84% [at 114 µM],
NCC(O)c1cccc(O)c1 (centres undefined),-19.3%,
ClC1C(Cl)C(Cl)C(Cl)C(Cl)C1Cl (centres undefined),,inactive
CC(C)CCON=O,,inactive
CCCCCCCCCC(=O)O[C@H]1CC[C@H]2[C@@H]3CCC4=CC(=O)CC[C@]4(C)[C@H]3CC[C@]12C,-15.3%,
C[N+]1(C)CCCCC1COC(=O)C(O)(c1ccccc1)c1ccccc1 (centres undefined),-8.43%,
CC1CCC(C(C)C)C(OC(=O)c2ccccc2N)C1 (centres undefined),-3.33%,
CN1[C@H]2CC[C@@H]1[C@@H](C(=O)O)[C@@H](OC(=O)c1ccccc1)C2,-21.7% [at 114 µM],
CCCCNCC(O)c1ccc(O)cc1 (centres undefined),,inactive
O=[N+]([O-])C(Br)(CO)CO,,inactive
